AMA1-RON2 inh: inhibitors of Plasmodium falciparum AMA1-RON2 interaction; AlphaScreen AMA1-biotinylated RON2 peptide binding; AID 720542; 360,000 compounds, 0.2% hits; Potency, µM (doses to about 58.2 µM), most hits filed as inhibitors; note: nearly all actives have a fitted effect of over 45% in size
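AMA1 (3D7) with his tag at 25 nM final met compounds first, then biotinylated RON2 peptide at 25 nM; detection used donor plus acceptor beads, 10 µg/mL apiece, read by AlphaScreen after 30 min at room temperature.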
Pf growth 48h: P. falciparum growth inhibition at 48 hours (one generation); AID 504832; P. falciparum luciferase growth in erythrocytes, 48 h; Potency, µM (highest dose often 28.7 µM), hits mostly inhibitors; 310,000 compounds, 5.9% hits
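Parasite viability was followed by luminescence of a genomically integrated firefly luciferase. Cultures held 0.1% parasitemia at 2% hematocrit (final), incubated under 5% CO2 at 37 C.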
HCV inhibitor: inhibitors of hepatitis C virus infection | Huh7.5.1 HCVcc-Cre infection, luciferase reporter, 44 h | Potency, µM (highest dose often 41.8 µM), usual class: inhibitors | 340,000 compounds, 3.4% hits | AID 651820
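Cells seeded at 1,000/well and cultured 4 h, then compounds added followed by HCVcc-Cre virus (~0.5 moi). After 44 h further culture, luciferase substrate was added, plates held 15 min at room temperature, and luminescence read for 15 sec.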
Pf growth 96h: P. falciparum growth inhibition at 96 hours | P. falciparum luciferase reporter growth, 96 h | Potency, µM (highest dose often 28.7 µM), most hits filed as inhibitors | 320,000 compounds, 6.9% hits | AID 504834
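Compounds incubated with erythrocytes infected by luciferase-expressing P. falciparum (2% hematocrit, 0.05% parasitemia final) for 96 hours, 37 C in 5% CO2. Growth inhibition scored as decreased luciferase luminescence.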
Numbers stand for hits; . = inactive; ? = inconclusive; / = not tested or not shown; ! = not confirmed by another sample; [ ] = another dose, or the depositor's remark. The list is not random: actives were taken first. Their share in the collection is about 11%. Calls come from the whole dose curve; as a rule, active = well fitted curve in the direction sought with a large enough effect; inconclusive = small, poorly fitted or top-dose-only effect, or another doubt; inactive = no such curve, though single readings can be large; an effect the other way counts as inactive or inconclusive.

SMILES	AMA1-RON2 inh	Pf growth 48h	HCV inhibitor	Pf growth 96h
CC(C)CC(COCc1cccc(C(F)(F)F)c1)N1CCN(C(=O)c2cccc(C(F)(F)F)c2)CCC1=O (centres undefined)	.	?	?	14.7µM
COc1ccc(OC)c(N/C=C/C(=O)c2ccccc2)c1	.	?	.	?
CN1C[C@H](CNC(=O)OCc2ccccc2)C[C@@H]2c3cccc4c3c(cn4C)C[C@H]21	?	10µM	?	2.9µM!
CCCCOP(=O)(OCCCC)C1(C)CC(=O)CC(C)(C)C1 (centres undefined)	.	/	.	/
CCN1C(=O)S/C(=C/c2c(OCc3ccc(C(=O)O)cc3)ccc3ccccc23)C1=O	?	?	.	6.6µM
Cc1ccccc1C(=O)N/N=C/c1cccc2ccccc12	.	?	.	?
COc1ccc(NCc2cc(=O)oc3cc(NC(C)=O)ccc23)cc1	.	?	.	.
Cc1cccc(C2Nc3cccc4cccc(c34)N2)c1	.	4.7µM	.	.
FC(F)(F)c1ccc(C2[C@H]3CN(Cc4cccnc4)[C@H](c4ccccc4)C34CC2(c2cccnc2)C4)cc1 (some centres undefined)	.	1.85µM	?	1.47µM
CC(C)(C)C(=O)Nc1ccc(/C=C/C(=O)c2ccco2)cc1	.	.	.	?
COc1ccc(CN2CCNC(=O)C2CC(=O)NCCC2=CCCCC2)cc1OC (centres undefined)	.	.	.	10µM
CCOC(=O)C1CCCN(C(=O)c2[nH]c(C(F)(F)F)nc2-c2ccccc2)C1 (centres undefined)	.	/	/	/
O=C(CCc1nnc(CCCc2ccccc2)o1)NCCc1ccco1	.	.	.	9.3µM
CCO[C@H]1OC(C(=O)NC2CC2)=C[C@@H](c2csc3ccccc23)[C@@H]1CCCO	.	?	.	0.19µM
c1ccc(Cn2c(Sc3nnnn3-c3ccccc3)nnc2-c2ccccc2)cc1	.	1.9µM	.	?
O=C(CN1CCc2ccccc2C1)Nc1cc(S(=O)(=O)N2CCOCC2)ccc1N1CCCC1	.	?	.	?
CCC(=O)/C=C1/Sc2ccc(OC)cc2N1CCO	.	.	.	.
Brc1cccc(CN2CCCCCC2)c1	?	.	.	.
CCOC(=O)c1ccc(S(=O)(=O)N2CCC(C(=O)Nc3nnc(C)o3)CC2)cc1	.	?	.	.
Cc1[nH]c(=O)[nH]c(=O)c1NC(=O)c1sc2nc3c(C)cccc3cc2c1N	.	.	?	4.65µM
CC1=C/C(=C\C=C(C#N)C#N)N(C)c2ccccc21	.	.	.	.
CCOc1ccc(NC2OC(CO)C(O)C(O)C2O)c([N+](=O)[O-])c1 (centres undefined)	.	.	.	.
COC(=O)C[C@H]1C[C@H]2c3cc(NC(=O)C4CCC4)ccc3O[C@H]2[C@H](CO)O1	.	/	/	/
Cc1cc(=O)oc2c3c(cc(OCC(=O)N[C@@H](C)C(=O)O)c12)OC(C)(C)CC3	.	.	.	.
CC(C)C[C@H](NC(=O)Nc1ccc(Oc2ccccc2)cc1)C(=O)O	.	.	.	.
SMILES	AMA1-RON2 inh	Pf growth 48h	HCV inhibitor	Pf growth 96h
CC(C)N(C(=O)COC(=O)CNC(=O)c1ccc(Br)cc1)c1ccccc1	.	.	.	?
Cc1cccc(C)c1NC(=O)C1(C)CSCC(=O)N1Cc1ccco1 (centres undefined)	.	/	/	/
COc1ccc(-n2c(C)cc(-c3csc(N)n3)c2C)cc1	.	13.1µM	?	?
O=C(CSc1ccc(S(=O)(=O)N2CCOCC2)cn1)Nc1ccc(F)c(F)c1	.	.	6.3µM	?
CC(C)CC(c1nnnn1C1CCCC1)N1CCN(C(=O)c2ccco2)CC1 (centres undefined)	.	.	?	9.3µM
C[C@H]1COc2cccc(N3CCC[C@H]3CO)c2S(=O)(=O)N1	.	/	/	/
O=c1c2ccccc2nc(/C=C/c2ccc3c(c2)OCO3)n1-c1ccccc1	.	?	?	10.4µM
CC1CC(C)CN(S(=O)(=O)c2ccc(C(=O)N3CCN(c4ccccc4)CC3)cc2)C1 (centres undefined)	.	?	10µM	?
O=C(CN1CCC(C(=O)c2cccc(Cl)c2)CC1)Nc1ccc(C(=O)O)cc1	.	.	.	.
C/C(=N\NC(=O)c1cc(-c2cccs2)nc2ccccc12)c1ccccn1	.	?	0.562µM	?
CCCCC(c1nnnn1C1CCCC1)N1CCN(C(=O)c2ccco2)CC1 (centres undefined)	.	2.1µM	.	/
O=C(c1cc(C2CC2)nn1-c1ccccc1)N1CCN(c2ccccc2O)CC1	.	/	.	/
COC(=O)CSc1nc(-c2cccs2)ccc1C#N	.	.	.	?
Cc1cc(C(=O)OCC(N)=O)c(C)n1-c1ccccc1	.	?	.	2.1µM
C(=N\NC1=Nc2cccc3cccc1c23)/c1ccccn1	.	?	2.8µM	?
CCCC(c1nnnn1C1CCCC1)N1CCN(C(=O)c2ccco2)CC1 (centres undefined)	.	12µM	.	?
CCCc1cc(=O)oc2cc(C)cc(OC(C)C(=O)NCC(O)c3ccccc3)c12 (centres undefined)	.	0.465µM	.	?
CC(OC(=O)Cc1n[nH]c(=O)c2ccccc12)C(=O)Nc1cccc([N+](=O)[O-])c1 (centres undefined)	.	.	.	.
COC1OC(c2ccccc2)=C(c2ccc(C(N)=O)cc2)c2ccc(F)cc21 (centres undefined)	.	/	/	/
CCOC(=O)c1cc(-c2ccc(F)cc2)n(CC(=O)NCc2cccnc2)c1C	.	?	.	2.6µM
CC(C)NC(=O)N(C)C[C@@H]1Oc2c(NC(=O)C3CCOCC3)cccc2C(=O)N([C@@H](C)CO)C[C@H]1C	.	/	.	/
COc1cc(/C=C(\C#N)C(=O)NCc2ccccc2)ccc1OCc1ccc(C(=O)O)cc1	.	13µM	.	?
O=C(CSc1nc2cc(S(=O)(=O)N3CCOCC3)ccc2o1)NC1CCCc2ccccc21 (centres undefined)	.	9.3µM	?	?
CN(C)S(=O)(=O)N1CCC(Oc2cccc(C(=O)NC3CCOC3)c2)CC1 (centres undefined)	.	.	.	.
CC12C(=O)N(c3ccccc3C(=O)O)C(=O)C1C1C=CC2C1 (centres undefined)	.	.	.	.
O=C(Nc1sccc1C(=O)N1CCOCC1)c1cccnc1	.	.	.	3.3µM
COc1ccc(N2CCN(C(=O)c3oc4ccccc4c3C)CC2)cc1	14µM	.	?	.
Cc1ccc(NS(=O)(=O)c2ccc(C(=O)N3CCCCCC3)cc2)cc1	.[11.6 µM]	10.4µM	?	?
